How the values were obtained:
Test in all cases: PBM binding z-score (relative to random genomic background probes); higher = stronger binding; sequences stand for … in GC…GCGATTGACAGCGTAGAATGAAGG
[1] = test system: PPARg:RXRa DBDmut IVT, anti-RXR (DBD mutation: RXRa K156A/R161A, NR concentration 270 nM, RXRa partner concentration 90 nM)
Outline: (§1)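 Scanned fluorescence from custom Agilent 4×180K protein-binding microarrays was regression-normalized. Binding z-scores use random background probes as reference. Ligand-free nuclear receptor dimers were incubated on the arrays for 1 h and detected with antibodies against each partner (one per run).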

[2] = test system: PPARg:RXRa IVT, anti-PPARg (NR concentration 270 nM, RXRa partner concentration 90 nM)
Outline: as §1

[3] = test system: PPARg DBDmut:RXRa IVT, anti-PPARg (DBD mutation: PPARg1 K132A/R137A, NR concentration 270 nM, RXRa partner concentration 90 nM)
Outline: as §1

[4] = test system: PPARg DBDmut IVT, anti-PPARg (DBD mutation: PPARg1 K132A/R137A, NR concentration 270 nM)
Outline: as §1

[5] = test system: PPARg homodimer (NR concentration 180 nM)
Outline: as §1

[6] = test system: PXR:RXRa (NR concentration 270 nM, RXRa partner concentration 90 nM)
Outline: as §1

[7] = test system: PXR homodimer (NR concentration 270 nM)
Outline: as §1

[8] = test system: RARa:RXR (NR concentration 270 nM, RXRa partner concentration 90 nM)
Outline: as §1

[9] = test system: RARa homodimer (NR concentration 270 nM)
Outline: as §1

[10] = test system: RARb:RXRa (NR concentration 270 nM, RXRa partner concentration 90 nM)
Outline: as §1

[11] = test system: RARb homodimer (NR concentration 270 nM)
Outline: as §1

[12] = test system: RARg:RXRa (NR concentration 270 nM, RXRa partner concentration 90 nM)
Outline: as §1

[13] = test system: RARg homodimer (NR concentration 270 nM)
Outline: as §1

[14] = test system: RXRa DBDmut IVT, anti-RXR (DBD mutation: RXRa K156A/R161A, NR concentration 90 nM)
Outline: as §1

[15] = test system: RXRa homodimer (NR concentration 180 nM)
Outline: as §1

[16] = test system: THRa:RXRa (NR concentration 90 nM, RXRa partner concentration 90 nM)
Outline: as §1

[17] = test system: THRa homodimer (NR concentration 90 nM)
Outline: as §1

[18] = test system: VDR homodimer (NR concentration 270 nM)
Outline: as §1

Sequence | PBM binding z-score [1] | PBM binding z-score [2] | PBM binding z-score [3] | PBM binding z-score [4] | PBM binding z-score [5] | PBM binding z-score [6] | PBM binding z-score [7] | PBM binding z-score [8] | PBM binding z-score [9] | PBM binding z-score [10] | PBM binding z-score [11] | PBM binding z-score [12] | PBM binding z-score [13] | PBM binding z-score [14] | PBM binding z-score [15] | PBM binding z-score [16] | PBM binding z-score [17] | PBM binding z-score [18]
TCTAGCAGGCCAGAGGGTCACTCAAGAGGTACGG | 0.944 | 0.645 | -0.27 | -1.24 | 0.106 | 1.57 | -0.442 | 2.03 | -0.734 | 2.09 | 2.8 | 2.56 | 2.39 | -0.167 | 2.61 | 1.54 | -0.299 | 0.59
CCGACGGGGGCATAAGGTTACCATAAGCCAGCCC | 1.29 | 2.29 | 0.647 | 0.997 | 1.67 | 2.75 | 0.496 | 3.93 | 0.379 | 2.86 | 2.78 | 4.76 | 3.14 | 2.15 | 3.62 | 3.58 | 1.76 | 2.1
CGAACGAGGGCATGAGCTGATAGCAAATGCCGAT | 2.42 | 1.97 | 0.174 | -0.689 | -0.392 | 0.327 | -0.221 | 0.529 | -0.331 | 1.87 | 0.6 | 1.19 | 1.39 | 1.96 | 1.06 | 1.15 | -0.325 | 0.803
TGAATGAGGTTATAAGATCAGGGATCGTTGCAAA | 0.979 | 1.86 | 1.31 | 0.477 | 0.305 | 0.783 | 0.0722 | 1.24 | 0.256 | 0.862 | -0.0683 | 1.33 | 0.782 | 0.362 | 2.09 | 1.68 | 0.0696 | 0.406
CCGCCTGGGGCAAGGTTACCATAACGCACAGCCA | -0.567 | 0.525 | -0.637 | -1.46 | 0.471 | 0.34 | -0.119 | 0.916 | -0.239 | 1.61 | 1.52 | 1.06 | 1.1 | -0.994 | 0.987 | 1.3 | 0.7 | -0.0695
CCTACTGGGCCACCAGGTCATTGATATCAACGTT | 4.8 | 6.19 | -0.327 | -0.298 | 1.02 | 1.73 | 0.656 | 1.75 | 0.342 | 1.98 | 2.62 | 2.19 | 2 | -0.211 | 1.43 | 2.94 | 2.63 | 1.77
CGAACTAAGTCAAGGACAGTGAATCTCCGCACGC | 0.868 | 0.214 | -0.424 | -0.249 | -0.418 | -0.229 | -0.329 | 0.0296 | -0.646 | 0.556 | 0.164 | 0.0358 | 0.274 | 0.417 | -0.164 | 1.45 | 1.12 | -0.0534
TGAATGAGGTTATAAGCTCAGGGAACGTTGCAAA | 1.28 | 1.28 | 0.166 | 0.543 | -0.0591 | 0.55 | -0.553 | 1.26 | -1.17 | 1.04 | -0.162 | 1.1 | 0.731 | 0.518 | 1.91 | 1.67 | 0.118 | 0.00669
ACTATTAGTTGAGTTAGGGCAACCGATACGACGC | -0.0972 | 0.498 | 1.2 | 0.707 | 0.995 | 0.111 | 0.462 | -0.0618 | 1.3 | 0.797 | 0.47 | 0.417 | 0.783 | 0.652 | 0.292 | 1.21 | 0.245 | 0.368
CTCGCAAGGTCGTGCTCAGGTGAGTATACCAAAC | 0.0828 | 0.996 | -0.606 | -0.427 | 0.113 | 1.76 | -0.272 | 2.37 | -0.702 | 2.47 | 1.7 | 3.26 | 2.14 | 2.15 | 2.52 | 3.63 | 1.6 | 1.22
TCTTGTAGATCAATAGTGGTTAAGAAAGTGCGCT | 1.98 | 0.303 | 0.28 | 1.33 | 0.545 | 0.46 | 0.364 | 0.481 | 0.947 | 0.0691 | -0.161 | -0.0273 | -0.193 | 0.933 | 0.198 | 0.0334 | -0.033 | 0.464
GCTTGTACATCAAGGTTAAGAAAGACTAAGCTAA | -0.0633 | 0.772 | 0.219 | -0.0385 | 0.116 | 0.266 | -0.152 | 0.856 | 0.262 | 0.882 | 0.275 | 0.435 | 0.375 | -0.122 | 0.599 | 0.997 | -0.187 | -0.281
AGTCAAAGTTCACTAGGGAACGTAAGATTCAGCT | 0.937 | 3.63 | 0.753 | 0.755 | 2.24 | 3.94 | 2.56 | 2.71 | 0.63 | 4.57 | 3.65 | 4.75 | 5.65 | 4.23 | 3.67 | 2.05 | -0.852 | 3.23
GGAACGACGGCAAGTTGATAGCAGAGTTTGATGG | -0.476 | -0.312 | -0.309 | -0.721 | -0.705 | -0.547 | 0.0619 | -0.23 | -0.783 | -0.715 | -0.7 | -0.136 | -0.0502 | -0.124 | -0.0735 | -0.769 | -1.02 | -0.205
AATACAGGGTCACTACGCCAGAGTAGGTACGAAT | 2.98 | 4.51 | 2.04 | 1.71 | 2.16 | 3.28 | 0.564 | 4.53 | 1.63 | 4.17 | 3.19 | 5.26 | 4.83 | 3.03 | 5.7 | 3.5 | 1.33 | 3.21

From the supplement of paper PMC6555819
